In all, about 340,000 compounds went through this assay and about 12,000 (3.5%) were called active. Not shown: some 18% with an inconclusive outcome. The list comes from a sample in which actives are over-represented; it also holds similar structures and randomly drawn compounds. A number with no mark means an inactive call. The call rests on the fitted dose curve; in most records, active means well fitted inhibition curve with a large enough effect; inconclusive means small, poorly fitted or top-dose-only effect, or another doubt; inactive means no such curve, though single readings can be large or run the other way.

53 compounds from PubChem BioAssay AID651820 (National Center for Advancing Translational Sciences (NCATS), 2012) can be followed below.
On the % scale 0 is the no-effect control and ±100 the full control effect; potency means the concentration at half of the fitted maximal effect.

The test can be described thus: qHTS Assay for Inhibitors of Hepatitis C Virus (HCV). As to conditions: Huh7.5.1 HCVcc-Cre infection, luciferase reporter, 44 h; series mostly up to 41.8 µM; activity change, negative = inhibition: at the top concentration. Put shortly:
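Antiviral activity was scored by luciferase reporter output from cells infected with HCVcc-Cre (~0.5 moi) in presence of compound, 44 h infection period, cells seeded 1,000/well 4 h prior.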
Background: Quantitative high-throughput screening tests each substance at several concentrations.
As to `O=C(CN1CCN(S(=O)(=O)c2ccc(Cl)s2)CC1)N1CCCCC1`, the “activity change, negative = inhibition” value is 3.28%. `C[C@]12CC[C@H](O)CC1=CCC1C2CC[C@@]2(C)C1CC[C@@H]2NC(=O)CCC(=O)O` (stereo partly drawn): the “activity change, negative = inhibition” value was -12.7%. Turning to `N#C/C(=C1\CCCN1)c1nc(-c2ccccc2)cs1`, the Potency was 6.31 µM (active).

Regarding `O=C(N[C@@H](Cc1ccccc1)C(=O)OCc1ccccc1)c1nc[nH]c1C(=O)NC1CCNCC1`, the “activity change, negative = inhibition” value was 16.1%. The same measure, in the same setting: then `Cc1cc(OCC(=O)NC2CCN(C)CC2)ccc1[N+](=O)[O-]`, with 0.975%. As to `COc1ccc(Cl)cc1NS(=O)(=O)c1cccc(C(=O)NC2CCC(O)CC2)c1` (stereo not drawn), the “activity change, negative = inhibition” value was 10%. As to `COc1ccc(NC(=O)C2=CC(c3ccc(OC)c(OC)c3)=NS(=O)(=O)N2C)cc1`, the Potency is 8.91 µM (active). For `O=C(NCCCN1CCOCC1)c1cc(-c2ccc(Cl)cc2)on1`, the Potency is 11.2 µM (active). Turning to `CCN(CC)CCCNC(=O)Cn1cnc2sc(C)c(S(=O)(=O)N3CCN(c4ncccn4)CC3)c2c1=O`, the “activity change, negative = inhibition” value is -1.55%. As for `Cc1ccc(N(Cc2cc(=O)[nH]c3ccccc23)C(=O)CCl)cc1`, the Potency is 11.2 µM (active). As for `COc1ccc2c(c1)C(=O)CC(c1ccccc1)O2` (stereo not drawn), the “activity change, negative = inhibition” value is -13.2%.

As to `O=C(C1Cc2ccccc2CN1C(=O)c1ccco1)N1CCN(c2ccccc2)CC1` (stereo not drawn), the “activity change, negative = inhibition” value was -1.5%. `COc1ccc(S(=O)(=O)N2CCOCC2)cc1NC(=O)Cc1coc2cc(C)ccc12`: the “activity change, negative = inhibition” value is -7.25%. `COc1ccccc1C(c1nnnn1C(C)(C)C)N1CCN(Cc2ccccc2)CC1` (stereo not drawn): the “activity change, negative = inhibition” value is -20.2%. Turning to `CC[C@]1(C(=O)OC)[C@H]2C(=O)N(Cc3ccccc3)C(=O)[C@H]2[C@H]2CN=C(SCc3ccccc3)N21`, the Potency entry was “inactive”. Regarding `COC(=O)[C@]1(CC(C)C)N[C@H](c2ccc(SC3CCCCC3)cc2)[C@@H]2C(=O)N(C)C(=O)[C@@H]21`, the “activity change, negative = inhibition” value is 3.15%. With `O=C1OC[C@@H]2CCCN2C(=O)[C@H](CC(=O)N(CCO)Cc2ccccc2)C/C=C\CC[C@@H]1Cc1ccc(F)cc1`, the “activity change, negative = inhibition” value was 6.22%. As to `CN(C(=O)COC(=O)c1cc(-c2ccco2)nc2ccccc12)C1CCS(=O)(=O)C1` (stereo not drawn), the “activity change, negative = inhibition” value is -5.06%. As for `COc1ccc(C2=NS(=O)(=O)N(C)C(C(=O)NC(C)c3ccccc3)=C2)cc1` (stereo not drawn), the “activity change, negative = inhibition” value is -16.6%.

Turning to `O=C(c1ccc2c(c1)C(=O)N(Cc1ccncc1)C2=O)N1CCN(S(=O)(=O)c2ccc(OC(F)(F)F)cc2)CC1`, the “activity change, negative = inhibition” value is 5.97%. In the case of `CC(=O)Nc1ccc(NC(=O)CSC2=NS(=O)(=O)c3ccccc3N2)cc1`, the “activity change, negative = inhibition” value was -2.83%. Same read-out and setting: the figure for `CS(=O)(=O)N(CC(=O)N1CCc2ccccc2C1)c1ccc(Br)cc1` is 0.897%; for `COc1ccc(CCC(=O)N2CCN(S(=O)(=O)c3ccc(OC)cc3)CC2)cc1` it is -8.57%. On to `COc1ccc(C(=O)OCC(=O)N2CC(=O)Nc3ccccc32)cc1Br`, for which the Potency result is “inactive”. As to `COc1ccc(C2CC(c3cccs3)=Nc3ccccc3S2)cc1OC` (stereo not drawn), the Potency is 11.2 µM (active). Turning to `Cc1ccc(NC(=O)C(C)Sc2nnc(C3CC3)n2C2CC2)cc1S(=O)(=O)N1CCOCC1` (stereo not drawn), the “activity change, negative = inhibition” value was 2.86%.

As to `COC(C/C=C/C(=O)[C@@H](C)OCc1ccccc1)OC`, the “activity change, negative = inhibition” value was -1.38%.

On to `COC(=O)c1cc(-c2cccs2)nc2ccccc12`, for which the Potency was 12.6 µM (active). Regarding `CCN(CC)S(=O)(=O)c1ccc2nc(CSc3nnnn3-c3ccc(O)cc3)[nH]c2c1`, the “activity change, negative = inhibition” value is -16.9%.

With `COc1ccc(C(CNC(=O)c2cc(S(=O)(=O)Nc3cccc(C)c3)ccc2C)N2CCCC2)cc1` (stereo not drawn), the “activity change, negative = inhibition” value was -23%. On the same count and under the same terms, the figure for `COc1ccc(S(=O)(=O)NC(C)C(=O)N2CCCCCC2)cc1` (stereo not drawn) is 4.24%.

With `O=C(/C=C/c1ccc([N+](=O)[O-])o1)NNC(=O)c1ccc(F)cc1`, the Potency is 14.1 µM (active). As to `O=C(Nc1ccccc1C(=O)NCC1CCCO1)c1ccccc1F` (stereo not drawn), the “activity change, negative = inhibition” value is 2.29%. In the case of `Cc1cccc(NC(=S)N(CCN(C)C)C(C)c2ccco2)c1` (stereo not drawn), the “activity change, negative = inhibition” value was 21.8%. With `O=C(Nc1ccc(N2CCN(C(=O)c3ccccc3)CC2)c(Cl)c1)c1cccnc1`, the Potency was 11.2 µM (active). Take `COc1ccc(-n2c(C)cc(C(=O)CSc3nnc(-c4cccs4)o3)c2C)cc1`: the Potency was 11.2 µM (active).

For the compound `CC(NC(=O)COC(=O)CCC(=O)c1ccc(Cl)cc1)c1ccccc1` (stereo not drawn), the “activity change, negative = inhibition” value is -14.6%. `Cc1cccc(N2CCN(C(=O)c3cccc(S(=O)(=O)N4CCc5ccccc5C4)c3)CC2C)c1` (stereo not drawn): the Potency was 7.08 µM (active). For the compound `Cc1cccc(N(Cc2ccccc2)C(=O)c2cc(S(=O)(=O)N3CCOCC3)ccc2F)c1`, the “activity change, negative = inhibition” value was -3.25%. As for `COc1ccc(S(=O)(=O)N(C)C[C@H]2Oc3ccc(NS(=O)(=O)c4cccs4)cc3CC(=O)N([C@H](C)CO)C[C@H]2C)cc1`, the “activity change, negative = inhibition” value was -16.8%.

On to `CCn1cc(/C=C2/SC(=S)NC2=O)c(C)n1`, for which the “activity change, negative = inhibition” value is -23.4%. As to `COc1ccc(C2CC(c3cccs3)=NN2C(=O)CCC(=O)O)cc1OC` (stereo not drawn), the “activity change, negative = inhibition” value was 4.23%. For the compound `Cc1cc(C)c(-c2c(O)c3ccccc3n(C)c2=O)c(C)c1`, the Potency was 11.2 µM (active). As for `Cc1ccc(NC(=O)CCN2C(=O)c3ccccc3C2=O)cc1C`, the “activity change, negative = inhibition” value was -7.16%.

Turning to `O=C(/C=C/c1ccc(F)cc1)Nc1cccc(S(=O)(=O)Nc2cccc(C(F)(F)F)c2)c1`, the “activity change, negative = inhibition” value was -16.9%. Same read-out and setting: the figure for `COC(=O)C1CC2=C(CC(C)(C)CC2=O)N(c2ccccc2)C1=O` (stereo not drawn) is 32.1%. `CCN(CC(=O)NC(C)C)C(=O)c1cc(S(=O)(=O)N2CCCCC2)ccc1N1CCCCC1`: the “activity change, negative = inhibition” value was 26.8%. With `N#Cc1ccc(C2=CC(=O)C[C@H](c3ccc(Cl)cc3)C2)cc1`, the “activity change, negative = inhibition” value is 16.4%. With `O=C(COC(=O)c1cccnc1Cl)NC12CC3CC(CC(C3)C1)C2`, the “activity change, negative = inhibition” value is 15%. Turning to `C=CC[C@@H](CC(=O)N[C@@H](CO)Cc1ccccc1)C(=O)N[C@H](COC(=O)[C@H](CC=C)CC(=O)OC(C)(C)C)Cc1ccccc1`, the “activity change, negative = inhibition” value is 22.3%. As to `COc1cccc(N2CC(NC(=O)c3ccc4ccccc4c3)CC2=O)c1` (stereo not drawn), the “activity change, negative = inhibition” value was 15.5%. Regarding `Cc1ccc(-c2cc(=O)[nH]c(NCc3ccccc3)n2)cc1`, the “activity change, negative = inhibition” value was 12.1%. In the case of `CCN1C[C@@H]2[C@@H]3C(=O)N(Cc4ccccc4)C(=O)[C@@H]3[C@](C)(C1=O)N2C(=O)c1ccc(C(C)(C)C)cc1`, the “activity change, negative = inhibition” value is 7.51%.
